Experimental data as given in PubChem BioAssay (NCATS).
Results filed as inconclusive are left out. Entries that show only a call come without a potency. Active and inactive are the calls of the source. The call rests on the fitted dose curve; in most records, active means well fitted inhibition curve with a large enough effect; inconclusive means small, poorly fitted or top-dose-only effect; inactive means flat fitted curve, though single readings scatter. Non-standard residues stand in square brackets, D forms with d. Residues, ends and D or L forms follow the SMILES beside them. *: point of attachment. Sta = CC(C)C[C@H](N)[C@@H](O)CC(=O)O; Isovaleryl = CC(C)CC(=O)*

Target: Voltage-gated inwardly rectifying potassium channel KCNH2 (Homo sapiens) (UniProt Q12809)
Assay: qHTS Assay for Small Molecule Inhibitors of the Human hERG Channel Activity (AID 588834);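 further: lower thallium flux fluorescence means stronger hERG block; nearly all actives have a fitted effect of over 50% in size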
Details: U2OS BacMam hERG, FluxOR thallium flux fluorescence; series mostly up to 46.1 µM
How it was run: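 U2OS cells BacMam-transduced with hERG, 2000 cells/well, compound ~10 min at 37 °C before stimulation buffer. FluxOR thallium flux fluorescence read kinetically on FDSS; decrease indicates block; AC50 from Hill fits.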
Potency means the concentration at half of the fitted maximal effect.

Sequence of Voltage-gated inwardly rectifying potassium channel KCNH2 (Homo sapiens) (Q12809 whole entry, looked up): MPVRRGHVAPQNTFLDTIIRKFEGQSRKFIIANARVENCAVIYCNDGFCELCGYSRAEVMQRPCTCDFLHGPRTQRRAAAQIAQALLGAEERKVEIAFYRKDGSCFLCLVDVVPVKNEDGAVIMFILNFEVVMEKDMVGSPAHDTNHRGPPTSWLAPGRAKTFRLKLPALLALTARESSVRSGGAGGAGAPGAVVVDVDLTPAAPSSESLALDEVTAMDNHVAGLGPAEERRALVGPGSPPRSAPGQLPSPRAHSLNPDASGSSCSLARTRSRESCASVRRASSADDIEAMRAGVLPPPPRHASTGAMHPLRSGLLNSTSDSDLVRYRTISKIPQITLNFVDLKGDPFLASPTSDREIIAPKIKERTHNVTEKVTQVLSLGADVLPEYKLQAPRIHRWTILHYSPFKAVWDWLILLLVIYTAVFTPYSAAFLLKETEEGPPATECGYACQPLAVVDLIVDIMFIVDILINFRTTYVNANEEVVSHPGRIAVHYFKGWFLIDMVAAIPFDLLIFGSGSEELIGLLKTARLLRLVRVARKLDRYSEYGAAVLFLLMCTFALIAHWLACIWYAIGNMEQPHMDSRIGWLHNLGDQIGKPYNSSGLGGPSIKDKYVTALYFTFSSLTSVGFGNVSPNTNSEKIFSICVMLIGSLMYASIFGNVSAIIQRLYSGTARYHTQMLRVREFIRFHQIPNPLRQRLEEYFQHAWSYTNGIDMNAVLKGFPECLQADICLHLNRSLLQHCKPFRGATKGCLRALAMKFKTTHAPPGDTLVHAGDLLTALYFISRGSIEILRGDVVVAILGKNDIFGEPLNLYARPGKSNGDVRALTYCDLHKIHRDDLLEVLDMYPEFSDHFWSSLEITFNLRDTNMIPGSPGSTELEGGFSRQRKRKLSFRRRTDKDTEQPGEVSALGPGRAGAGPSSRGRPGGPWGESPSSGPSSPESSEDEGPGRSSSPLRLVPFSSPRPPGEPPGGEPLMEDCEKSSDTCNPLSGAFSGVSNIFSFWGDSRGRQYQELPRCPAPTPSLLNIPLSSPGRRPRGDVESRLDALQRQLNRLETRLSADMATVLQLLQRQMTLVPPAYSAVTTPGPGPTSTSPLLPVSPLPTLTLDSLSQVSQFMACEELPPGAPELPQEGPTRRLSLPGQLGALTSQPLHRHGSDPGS

**Q.** How did the Potency turn out when Cc1cccc(CN2CCN(C(c3ccccc3)c3ccc(Cl)cc3)CC2)c1 (configuration not stated) was run?
**A.** The Potency was 1.26 µM (active).

**Q.** O=C(O)c1cccc(-c2noc(-c3ccccc3F)n2)c1 was tested. Which Potency did it give?
**A.** The Potency was “inactive”.

**Q.** For Cc1cccc(C#Cc2ccccc2)n1, which Potency is on record?
**A.** Its Potency is “inactive”.

**Q.** With COc1ccc(C2(C#N)CCC(C(=O)O)CC2)cc1OC1CCCC1 (configuration not stated) as the compound, how does the Potency read?
**A.** Its Potency is “inactive”.

**Q.** For O=C(O)c1cn(-c2ccc(F)cc2)c2cc(N3CCNCC3)c(F)cc2c1=O, which Potency is on record?
**A.** The Potency was “inactive”.

**Q.** O=C1c2c(O)cc(O)cc2OC(c2ccc(O)c(O)c2)C1O (configuration not stated) was tested. Which Potency did it give?
**A.** The Potency was “inactive”.

**Q.** CC(=O)O[C@H]1C(=O)[C@@]2(C)C([C@H](OC(=O)c3ccccc3)[C@]3(O)C[C@H](OC(=O)[C@H](O)[C@@H](NC(=O)c4ccccc4)c4ccccc4)C(C)=C1C3(C)C)[C@]1(OC(C)=O)CO[C@@H]1C[C@@H]2O (some centres not stated) was tested. Which Potency did it give?
**A.** The Potency was “inactive”.

**Q.** With CCCCN(CCCC)CCC(O)c1cc2c(Cl)cc(Cl)cc2c2cc(C(F)(F)F)ccc12 (configuration not stated) as the compound, how does the Potency read?
**A.** Its Potency is 0.398 µM (active).

**Q.** For CN(c1nccc(=O)[nH]1)C1CCN(c2nc3ccccc3n2Cc2ccc(F)cc2)CC1, which Potency is on record?
**A.** Its Potency is 1.78 µM (active).

**Q.** How did the Potency turn out when CCC(C)(Oc1ccc(C2(c3ccc(OC(C)(CC)C(=O)O)cc3)CCCCC2)cc1)C(=O)O (configuration not stated) was run?
**A.** Its Potency is “inactive”.

**Q.** How did the Potency turn out when CN(C)c1ccc(O)c2c1C[C@H]1C[C@H]3[C@H](N(C)C)C(=O)C(C(N)=O)=C(O)[C@@]3(O)C(=O)C1=C2O was run?
**A.** Its Potency is “inactive”.

**Q.** For CCCCCCCCCCCCCCCCCCCCCCO, which Potency is on record?
**A.** Its Potency is “inactive”.

**Q.** How did the Potency turn out when Cc1cc(C2CCCCC2)n(O)c(=O)c1 was run?
**A.** Its Potency is “inactive”.

**Q.** For Oc1ccc(-c2nc(-c3ccc(F)cc3)c(-c3ccncc3)[nH]2)cc1, which Potency is on record?
**A.** The Potency was “inactive”.

**Q.** How did the Potency turn out when COc1c(O)cc2c(c1O)[C@@H]1O[C@H](CO)[C@@H](O)[C@H](O)[C@H]1OC2=O was run?
**A.** The Potency was “inactive”.

**Q.** How did the Potency turn out when O=C(O)CCNC(=O)c1ccc(N=Nc2ccc(O)c(C(=O)O)c2)cc1 was run?
**A.** The Potency was “inactive”.

**Q.** For O=Nc1c(-c2c(O)[nH]c3cc(Br)ccc23)[nH]c2ccccc12, which Potency is on record?
**A.** Its Potency is 11.2 µM (active).

**Q.** C[C@]12CCC(=O)C=C1CC[C@@H]1[C@H]2[C@@H](O)C[C@@]2(C)[C@H]1CC[C@]2(O)C(=O)CO was tested. Which Potency did it give?
**A.** The Potency was “inactive”.

**Q.** How did the Potency turn out when O=c1ccc2ccc(O)c(O)c2o1 was run?
**A.** Its Potency is “inactive”.

**Q.** With CN1CCC(=C2c3ccccc3CCc3sccc32)CC1 as the compound, how does the Potency read?
**A.** Its Potency is 10 µM (active).

**Q.** Which Potency does the source give for CC(C)CC(=O)N[C@H](C(=O)N[C@H](C(=O)N[C@@H](CC(C)C)[C@@H](O)CC(=O)N[C@@H](C)C(=O)N[C@@H](CC(C)C)[C@@H](O)CC(=O)O)C(C)C)C(C)C (Isovaleryl-VV[Sta]A[Sta]-OH) here?
**A.** The Potency was “inactive”.

**Q.** For COCCCOc1ccnc(CS(=O)c2nc3ccccc3[nH]2)c1C (configuration not stated), which Potency is on record?
**A.** Its Potency is “inactive”.

**Q.** Which Potency does the source give for S=c1nc[nH]c2nc[nH]c12 here?
**A.** The Potency was “inactive”.

**Q.** With COC(=O)C1=C(C)NC(C)=C(C(=O)OC(C)C)C1c1cccc2nonc12 (configuration not stated) as the compound, how does the Potency read?
**A.** The Potency was “inactive”.

**Q.** Which Potency does the source give for CCCOc1ccc2nc(NC(=O)OC)[nH]c2c1 here?
**A.** Its Potency is “inactive”.

**Q.** Which Potency does the source give for Nc1nc(OCc2ccccc2)c2[nH]cnc2n1 here?
**A.** Its Potency is “inactive”.

**Q.** Cc1ccc(S(=O)(=O)NC(=O)NN2CC3CCCC3C2)cc1 (configuration not stated) was tested. Which Potency did it give?
**A.** The Potency was “inactive”.

**Q.** Cc1cc2cc3c(C)cc(=O)oc3c(C)c2o1 was tested. Which Potency did it give?
**A.** Its Potency is “inactive”.

**Q.** O=c1c(O)c(-c2cc(O)c(O)c(O)c2)oc2cc(O)cc(O)c12 was tested. Which Potency did it give?
**A.** The Potency was “inactive”.

**Q.** With O=c1cc(N2CCOCC2)oc2c(-c3ccccc3)cccc12 as the compound, how does the Potency read?
**A.** Its Potency is “inactive”.

**Q.** Which Potency does the source give for COC1=C(OC)C(=O)C(CCCCCCCCCCO)=C(C)C1=O here?
**A.** Its Potency is “inactive”.

**Q.** CC(C)C[C@H](NC(=O)[C@H](Cc1ccccc1)NC(=O)c1cnccn1)B(O)O was tested. Which Potency did it give?
**A.** The Potency was “inactive”.

**Q.** Which Potency does the source give for C[Se]CCC(N)C(=O)O (configuration not stated) here?
**A.** Its Potency is “inactive”.

Target: Luciferin 4-monooxygenase (Photinus pyralis) (UniProt P08659)
Assay: Biochemical firefly luciferase enzyme assay for NPC (AID 624030); further: nearly all actives have a fitted effect of over 70% in size
Details: purified P. pyralis luciferase, luminescence, 5 min; series mostly up to 58.6 µM
How it was run: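 Counter-screen for direct inhibition of the luciferase enzyme by approved-drug library compounds, run at 10 nM enzyme in 50 mM Tris acetate (final). Luminescence was read within 5 min of enzyme-buffer addition and normalized to PTC124 versus DMSO (0%).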

Sequence of Luciferin 4-monooxygenase (Photinus pyralis) (P08659 whole entry, looked up): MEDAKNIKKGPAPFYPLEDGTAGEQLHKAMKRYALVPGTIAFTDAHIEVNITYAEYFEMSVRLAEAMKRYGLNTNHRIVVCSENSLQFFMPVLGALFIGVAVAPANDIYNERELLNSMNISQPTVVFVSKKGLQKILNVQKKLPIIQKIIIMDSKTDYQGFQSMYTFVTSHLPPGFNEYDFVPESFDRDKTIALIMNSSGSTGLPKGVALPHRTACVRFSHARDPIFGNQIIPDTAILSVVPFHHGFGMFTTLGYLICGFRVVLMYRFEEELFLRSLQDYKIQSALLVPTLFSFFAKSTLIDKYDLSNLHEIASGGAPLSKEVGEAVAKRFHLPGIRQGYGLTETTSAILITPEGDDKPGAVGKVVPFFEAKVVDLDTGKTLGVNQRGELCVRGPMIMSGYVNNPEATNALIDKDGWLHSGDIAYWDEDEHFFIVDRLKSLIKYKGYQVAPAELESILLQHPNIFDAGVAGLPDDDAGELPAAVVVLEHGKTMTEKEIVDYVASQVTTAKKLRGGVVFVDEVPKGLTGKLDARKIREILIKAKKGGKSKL

**Q.** For O=C(O)c1cccc(-c2noc(-c3ccccc3F)n2)c1, which Potency is on record?
**A.** The Potency was 7.2 nM (active).

**Q.** For COc1ccc(C2(C#N)CCC(C(=O)O)CC2)cc1OC1CCCC1 (configuration not stated), which Potency is on record?
**A.** Its Potency is “inactive”.

**Q.** How did the Potency turn out when O=C(O)c1cn(-c2ccc(F)cc2)c2cc(N3CCNCC3)c(F)cc2c1=O was run?
**A.** The Potency was “inactive”.

**Q.** With CCCCN(CCCC)CCC(O)c1cc2c(Cl)cc(Cl)cc2c2cc(C(F)(F)F)ccc12 (configuration not stated) as the compound, how does the Potency read?
**A.** The Potency was “inactive”.

**Q.** For CN(c1nccc(=O)[nH]1)C1CCN(c2nc3ccccc3n2Cc2ccc(F)cc2)CC1, which Potency is on record?
**A.** Its Potency is “inactive”.

**Q.** For CN(C)c1ccc(O)c2c1C[C@H]1C[C@H]3[C@H](N(C)C)C(=O)C(C(N)=O)=C(O)[C@@]3(O)C(=O)C1=C2O, which Potency is on record?
**A.** Its Potency is “inactive”.

**Q.** CCCCCCCCCCCCCCCCCCCCCCO was tested. Which Potency did it give?
**A.** The Potency was “inactive”.

**Q.** With Cc1cc(C2CCCCC2)n(O)c(=O)c1 as the compound, how does the Potency read?
**A.** Its Potency is “inactive”.

**Q.** For C[C@]12CCC(=O)C=C1CC[C@@H]1[C@H]2[C@@H](O)C[C@@]2(C)[C@H]1CC[C@]2(O)C(=O)CO, which Potency is on record?
**A.** The Potency was “inactive”.

**Q.** With CN1CCC(=C2c3ccccc3CCc3sccc32)CC1 as the compound, how does the Potency read?
**A.** The Potency was “inactive”.

**Q.** CCCOc1ccc2nc(NC(=O)OC)[nH]c2c1 was tested. Which Potency did it give?
**A.** The Potency was “inactive”.

**Q.** Which Potency does the source give for Cc1cc2cc3c(C)cc(=O)oc3c(C)c2o1 here?
**A.** The Potency was “inactive”.

**Q.** How did the Potency turn out when COC1=C(OC)C(=O)C(CCCCCCCCCCO)=C(C)C1=O was run?
**A.** The Potency was “inactive”.

**Q.** Which Potency does the source give for C[Se]CCC(N)C(=O)O (configuration not stated) here?
**A.** Its Potency is “inactive”.
